Reference: PubChem BioAssay AID2284057 (EPA ToxCast)
Calls of active or inactive are those of the source. Rule for the calls: active = hit-call score of the fitted dose curve at least 0.9, where 1 is the maximum; inactive = score below 0.9.

biological target: CYP2B6, CYP2B6 (gene 1555) (UniProt P20813); experiment: ERF_FR_ADME_hCYP2B6: Eurofins (ERF) CYP450-related Enzyme Activity (ADME) LeadHunter Assay for CYP2B6
Protocol: ERF_FR_ADME_hCYP2B6 is a biochemical, single-readout assay that uses extracted gene-proteins in a cell-free assay. Measurements were taken 0.5 hour after chemical dosing in a 96-well plate. See CYP2B6 inhibition (recombinant, EFC substrate).ERF_FR_ADME_hCYP2B6 is an assay component calculated from the ERF_FR_ADME_hCYP2B6 assay. It is designed to measure enzyme activity using a type of enzyme reporter as detected by fluorescence intensity of HFC with fluorimetry technology.Data from the assay component ERF_FR_ADME_hCYP2B6 was analyzed at the assay endpoint, ERF_FR_ADME_hCYP2B6, in the positive analysis fitting direction relative to acetonitrile as the negative control and baseline of activity. Using a type of enzyme reporter, loss-of-signal activity can be used to understand changes in enzymatic activity as they relate to gene CYP2B6. To generalize the intended target to other relatable targets, this assay endpoint is annotated to the cyp intended target family, where the subfamily is steroidogenesis-related.
[…] are incubated for 15 minutes at 37 C with Bupropion as substrate and Clopidogrel as control inhibitor. Test Sample Requirements: Minimum for 1) Screen: 25 ul of 10 mM stock -OR- 1 mg (pre-weighed) for 10 uM final testing. 2) Dose Response: 60 ul of 10 mM stock -OR- 1 mg (pre-weighed). uM.

CYP2B6, CYP2B6 (gene 1555), sequence (P20813 whole entry, looked up): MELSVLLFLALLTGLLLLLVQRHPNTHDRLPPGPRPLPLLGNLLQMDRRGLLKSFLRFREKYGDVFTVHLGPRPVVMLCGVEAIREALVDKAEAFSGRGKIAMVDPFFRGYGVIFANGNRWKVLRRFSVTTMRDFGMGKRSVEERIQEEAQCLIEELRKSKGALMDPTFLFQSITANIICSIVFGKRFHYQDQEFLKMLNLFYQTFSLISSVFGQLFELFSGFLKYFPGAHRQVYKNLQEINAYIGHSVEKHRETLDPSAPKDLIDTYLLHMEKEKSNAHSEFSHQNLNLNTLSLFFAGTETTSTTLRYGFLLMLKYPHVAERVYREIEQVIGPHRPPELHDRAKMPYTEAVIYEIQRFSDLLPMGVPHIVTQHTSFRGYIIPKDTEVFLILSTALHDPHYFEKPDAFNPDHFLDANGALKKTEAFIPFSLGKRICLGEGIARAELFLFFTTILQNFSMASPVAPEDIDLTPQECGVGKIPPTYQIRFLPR

SMILES | AC50
O=C(/C=C/c1ccc(O)cc1)CC(=O)/C=C/c1ccc(O)cc1 | 1270 nM (active)
